In PubChem BioAssay:
Several values for one entry are separate records, joined by “and”; a condition that tells them apart may be missing. Equal values may be shown once. Records with an inconclusive call do not appear. Activity calls are given as the source filed them.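 How the source made its calls, unless noted: active means compounds whose cell count with miR-34 switched on is under 0.7 times the count with it off; inactive means the rest.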

Experiments:
[1] = compounds altering circadian rhythm period length – cell-based, LOPAC library, luminescence reporter (AID 2774; call rule not given here;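 further: values are relative to mean of DMSO wells on each plate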); conditions: circadian reporter cells, at 7 µM, actives lie on both sides
[2] = tested on: Hepatitis C virus NS3 helicase; assay: blockers of NS3h binding to ssDNA – biochemical, fluorescence polarization, LOPAC1280 library, primary screen (AID 687035; in the data active means inhibition above about 37%); conditions: Purified HCV NS3 helicase, Cy5-dT15 ssDNA binding fluorescence polarization; stronger effect = higher value; concentration not given here
[3] = compounds altering Cy5-DNA-NS3h complex signal – biochemical, LOPAC1280, artefact control for HCV NS3 helicase inhibitor project (AID 687037; call rule not given here); conditions: Cy5-DNA-NS3h complex fluorescence interference counterscreen
[4] = viability loss with induced miR-34 in A549 – imaging, A549 dox-inducible miR-34, nuclei and caspase counts, primary screen (AID 1347080); conditions: A549 miR-34 inducible, Hoechst nuclei count, 48 h
[5] = blockers of cellular phospholipid synthesis – cell-based, LOPAC library, screen 4, primary screen (AID 1347384; call rule not given here); conditions: animal cells, phospholipid biosynthesis inhibition screen; at 10 µM
[6] = galactose survival enhancers in mitochondrial complex I cybrids – cell-based, galactose medium, ATP luminescence, primary screen (AID 1645843;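 active means z-score of at least 1.8 in each of two replicates, scored against plate mean and spread of sample wells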;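 further: positive z means more ATP and so rescue of galactose-driven cybrid death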); conditions: complex I mutant cybrid cells, 72 h, stronger effect = higher value
[7] = molecular target: ATP-dependent translocase ABCB1 (Homo sapiens) (UniProt P08183); assay: P-glycoprotein substrate transport blockade – cell-based (AID 377; in the data active means fluorescence slope change above about 50%); conditions: MDR1-expressing cells, fluorescent substrate accumulation slope; stronger effect = higher value; concentration not given here
[8] = compounds altering viability of human ES cells (AID 493140; call rule not given here;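 further: cells exposed to compounds for four days before counting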); conditions: human embryonic stem cell survival screen; stronger effect = higher value
[9] = P. berghei load reduction in hepatocytes – cell-based, HepG2, luciferase luminescence, HepG2 viability, primary screen (AID 624349; in the data active means parasite load remaining mostly below about 12%, no sharp cut-off; inactive means mostly above about 10%;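 further: 100% = mean of DMSO negative control wells on the same plate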); conditions: P. berghei liver stage in HepG2, luciferase luminescence, concentration not given here; parasite load remaining: stronger effect = lower value; viability: measured here: HepG2 viability without parasites
[10] = MELAS cybrid and Rieske KO viability enhancers – cell-based, MELAS cybrids, Rieske KO mouse fibroblasts, CellTiter-Glo, primary screen (AID 1508586;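 active means mean z-score across replicates of 1.96 or higher in either the MELAS or the Rieske mutant cell line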;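 further: z relative to plate mean and SD of compound and empty wells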); conditions: low glucose
[11] = stronger effect = lower value, cell number ratio, induced over uninduced
[12] = measured here: relative caspase fold change +Dox/-Dox
[13] = measured here: total cells with miR-34 induction, stronger effect = lower value
[14] = measured here: total cells without miR-34 induction
[15] = MELAS cybrid survival, CellTiter-Glo 48 h, stronger effect = higher value
[16] = Rieske KO mouse fibroblast survival, CellTiter-Glo 72 h

Sequence of ATP-dependent translocase ABCB1 (Homo sapiens) (P08183 whole entry, looked up): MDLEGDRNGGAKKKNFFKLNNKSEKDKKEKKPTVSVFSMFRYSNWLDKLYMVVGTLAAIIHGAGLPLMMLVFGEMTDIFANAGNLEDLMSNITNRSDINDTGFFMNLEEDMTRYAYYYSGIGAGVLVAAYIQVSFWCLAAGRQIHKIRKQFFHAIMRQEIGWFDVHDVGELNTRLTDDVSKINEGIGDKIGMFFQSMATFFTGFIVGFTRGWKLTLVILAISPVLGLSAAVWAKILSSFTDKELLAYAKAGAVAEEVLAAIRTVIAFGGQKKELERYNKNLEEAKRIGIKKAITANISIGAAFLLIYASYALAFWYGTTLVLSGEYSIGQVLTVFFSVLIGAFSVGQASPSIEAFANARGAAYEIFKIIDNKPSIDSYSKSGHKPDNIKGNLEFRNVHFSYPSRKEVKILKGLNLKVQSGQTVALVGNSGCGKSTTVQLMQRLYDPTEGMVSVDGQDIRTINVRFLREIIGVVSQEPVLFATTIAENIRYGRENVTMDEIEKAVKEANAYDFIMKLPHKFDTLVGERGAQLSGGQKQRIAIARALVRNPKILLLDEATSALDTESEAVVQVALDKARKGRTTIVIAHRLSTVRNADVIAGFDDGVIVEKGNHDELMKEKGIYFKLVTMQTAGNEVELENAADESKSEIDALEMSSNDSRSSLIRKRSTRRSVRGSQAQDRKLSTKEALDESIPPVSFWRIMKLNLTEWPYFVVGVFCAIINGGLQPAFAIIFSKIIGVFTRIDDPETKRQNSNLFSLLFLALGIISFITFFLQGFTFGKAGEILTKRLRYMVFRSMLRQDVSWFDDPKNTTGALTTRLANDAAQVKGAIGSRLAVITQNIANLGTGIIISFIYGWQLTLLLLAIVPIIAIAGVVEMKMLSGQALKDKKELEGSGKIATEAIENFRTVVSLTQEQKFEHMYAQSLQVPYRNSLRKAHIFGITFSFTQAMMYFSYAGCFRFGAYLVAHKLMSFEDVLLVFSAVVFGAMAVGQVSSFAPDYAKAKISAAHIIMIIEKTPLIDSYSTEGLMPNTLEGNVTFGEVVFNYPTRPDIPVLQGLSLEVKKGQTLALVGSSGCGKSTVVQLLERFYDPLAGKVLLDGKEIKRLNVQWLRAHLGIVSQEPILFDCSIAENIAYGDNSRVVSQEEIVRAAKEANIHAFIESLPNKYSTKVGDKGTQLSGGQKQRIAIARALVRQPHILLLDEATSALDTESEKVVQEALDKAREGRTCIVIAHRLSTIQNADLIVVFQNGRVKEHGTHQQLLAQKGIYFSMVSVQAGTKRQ

## O=c1onc2n1-c1cc(Br)ccc1OC2
[1]
  period change: 0.015 h (inactive)
[2]
  inhibition: -4% (inactive)
[3]
  fluorescence ratio (interference): 1 (inactive)
[4]; [11]
  fold change: 1.09 (inactive) and 0.947 (inactive)
[4]; [12]
  fold change: 1.04 and 0.916
[4]; [13]
  cell count: 11200 and 5950
[4]; [14]
  cell count: 10300 and 6280
[5]
  outcome: inactive
[6]
  z-score: 0.095 (inactive)

## CCCCCC(O)CCCC(=O)O (stereo unspecified)
[1]
  period change: -0.17 h (inactive)
[2]
  inhibition: -4% (inactive)
[3]
  fluorescence ratio (interference): 1 (inactive)
[4]; [11]
  fold change: 0.96 (inactive) and 0.942 (inactive)
[4]; [12]
  fold change: 0.791 and 1.2
[4]; [13]
  cell count: 9800 and 6140
[4]; [14]
  cell count: 10200 and 6510
[5]
  outcome: inactive
[6]
  z-score: 0.165 (inactive)

## C[C@@H]1NC(=O)NC1=O
[7]
  fluorescence slope change: 57.7% (active)
[8]
  survival: 3.92 (inactive)
[9]
  parasite load remaining: 81.4% (inactive) and 66.6% (inactive)
  viability: 97.9% and 95.3%
[4]; [11]
  fold change: 0.891 (inactive) and 0.879 (inactive)
[4]; [12]
  fold change: 1.07 and 1.01
[4]; [13]
  cell count: 8770 and 8800
[4]; [14]
  cell count: 9840 and 10000
[10]; [15]
  z-score: 0.462 (inactive)
[10]; [16]
  z-score: -0.44

## CCCCC[C@H](O)/C=C/[C@@H]1[C@@H](C/C=C\CCCC(=O)O)[C@@H](O)C[C@H]1O
[8]
  survival: 95.3 (inactive)
[9]
  parasite load remaining: 32.1% (inactive)
  viability: 102%
[10]; [15]
  z-score: -0.59 (inactive)
[10]; [16]
  z-score: -0.344
[6]
  z-score: 0.625 (inactive)

## CC(N)C1CCC(C(=O)Nc2ccncc2)CC1 (stereo unspecified)
[1]
  period change: 0 h (inactive)
[2]
  inhibition: -1% (inactive)
[3]
  fluorescence ratio (interference): 1 (inactive)
[4]; [11]
  fold change: 0.953 (inactive) and 0.841 (inactive)
[4]; [12]
  fold change: 1.2 and 0.911
[4]; [13]
  cell count: 10100 and 7170
[4]; [14]
  cell count: 10600 and 8530
[5]
  outcome: inactive
[10]; [15]
  z-score: -0.271 (inactive)
[10]; [16]
  z-score: 0.184
[6]
  z-score: -0.475 (inactive)

## CCCCCCCCCCCCCCCCCCOC[C@H](COP(=O)([O-])OCC[N+](C)(C)C)OC
[1]
  period change: -0.025 h (inactive)
[8]
  survival: 97.7 (inactive)
[2]
  inhibition: 0% (inactive)
[3]
  fluorescence ratio (interference): 1 (inactive)
[4]; [11]
  fold change: 0.77 (inactive) and 1.03 (inactive) and 1.02 (inactive)
[4]; [12]
  fold change: 1.7 and 0.981 and 0.958
[4]; [13]
  cell count: 1920 and 5950 and 5710
[4]; [14]
  cell count: 2500 and 5760 and 5620
[5]
  outcome: inactive
[6]
  z-score: -0.975 (inactive)

## CN(CC=CC#CC(C)(C)C)Cc1cccc2ccccc12
[4]; [11]
  fold change: 0.964 (inactive) and 0.918 (inactive) and 0.968 (inactive)
[4]; [12]
  fold change: 2.12 and 1.02 and 0.751
[4]; [13]
  cell count: 9310 and 7680 and 9620
[4]; [14]
  cell count: 9660 and 8370 and 9940
[10]; [15]
  z-score: -0.142 (inactive) and -0.315 (inactive)
[10]; [16]
  z-score: -0.993 and 0.763
[6]
  z-score: -1.88 (inactive)

## C[C@H]1[C@H](NC(=O)/C(=N\OC(C)(C)C(=O)O)c2csc(N)n2)C(=O)N1S(=O)(=O)O
[8]
  survival: 21.6 (inactive)
[9]
  parasite load remaining: 29.2% (inactive) and 123% (inactive) and 17.7% (inactive)
  viability: 47.3% and 89% and 68%
[4]; [11]
  fold change: 0.907 (inactive) and 0.865 (inactive)
[4]; [12]
  fold change: 1.09 and 1.14
[4]; [13]
  cell count: 8940 and 9450
[4]; [14]
  cell count: 9850 and 10900
[10]; [15]
  z-score: 0.296 (inactive) and 0.337 (inactive)
[10]; [16]
  z-score: 0.0689 and -0.343
[6]
  z-score: 0.06 (inactive)

## Cc1nn(-c2ccccc2)c(C)c1C=NN1CCN(Cc2ccccc2)CC1
[2]
  inhibition: -4% (inactive)
[3]
  fluorescence ratio (interference): 1 (inactive)
[4]; [11]
  fold change: 0.991 (inactive) and 0.89 (inactive)
[4]; [12]
  fold change: 1.98 and 0.283
[4]; [13]
  cell count: 8530 and 7580
[4]; [14]
  cell count: 8610 and 8510
[5]
  outcome: inactive
[10]; [15]
  z-score: 1.46 (inactive)
[10]; [16]
  z-score: -0.978
[6]
  z-score: -0.13 (inactive)

## CNCCC(Oc1ccccc1C)c1ccccc1 (stereo unspecified)
[1]
  period change: 0.255 h (inactive)
[2]
  inhibition: -5% (inactive)
[3]
  fluorescence ratio (interference): 0.9 (inactive)
[4]; [11]
  fold change: 1.03 (inactive) and 0.898 (inactive) and 0.925 (inactive)
[4]; [12]
  fold change: 1.24 and 2 and 2.24
[4]; [13]
  cell count: 9740 and 9090 and 9100
[4]; [14]
  cell count: 9500 and 10100 and 9850
[5]
  outcome: inactive
[10]; [15]
  z-score: -0.0629 (inactive)
[10]; [16]
  z-score: -0.0775
[6]
  z-score: -0.235 (inactive) and -0.28 (inactive)

## CNCC(O)C(O)C(O)C(O)CO (stereo unspecified)
[8]
  survival: 4.5 (inactive)
[9]
  parasite load remaining: 95.3% (inactive)
  viability: 101%
[4]; [11]
  fold change: 0.893 (inactive) and 0.901 (inactive)
[4]; [12]
  fold change: 1.03 and 1.16
[4]; [13]
  cell count: 8100 and 7840
[4]; [14]
  cell count: 9080 and 8700
[10]; [15]
  z-score: -0.226 (inactive)
[10]; [16]
  z-score: 0.0963

## CCCC1CC(C(=O)NC(C(C)Cl)C2OC(SC)C(O)C(O)C2O)N(C)C1 (stereo unspecified)
[4]; [11]
  fold change: 0.887 (inactive) and 0.926 (inactive) and 0.928 (inactive)
[4]; [12]
  fold change: 0.463 and 0.824 and 1.2
[4]; [13]
  cell count: 8440 and 7670 and 9370
[4]; [14]
  cell count: 9520 and 8280 and 10100
[10]; [15]
  z-score: 0.443 (inactive) and -0.35 (inactive) and -0.364 (inactive)
[10]; [16]
  z-score: -0.229 and -0.0713 and 0.118
[6]
  z-score: -0.495 (inactive)

## O=C(c1ccc(OCCCc2cnc[nH]2)cc1)C1CC1
[2]
  inhibition: -3% (inactive)
[3]
  fluorescence ratio (interference): 1 (inactive)
[4]; [11]
  fold change: 0.955 (inactive) and 1.01 (inactive)
[4]; [12]
  fold change: 1.12 and 0.82
[4]; [13]
  cell count: 9150 and 7760
[4]; [14]
  cell count: 9580 and 7660
[5]
  outcome: inactive
[10]; [15]
  z-score: -0.324 (inactive)
[10]; [16]
  z-score: -0.0656
[6]
  z-score: -1.01 (inactive)

## CCCCC[C@H](O)/C=C/[C@@H]1[C@@H](C/C=C\CCCC(=O)O)[C@H](O)C[C@H]1O
[8]
  survival: 98.1 (inactive)
[4]; [11]
  fold change: 0.925 (inactive) and 0.811 (inactive) and 0.869 (inactive)
[4]; [12]
  fold change: 1.48 and 1.52 and 1.28
[4]; [13]
  cell count: 5990 and 4790 and 5310
[4]; [14]
  cell count: 6480 and 5900 and 6110

## O=C1c2c(O)cc(O)cc2OC(c2ccc(O)c(O)c2)C1O (stereo unspecified)
[1]
  period change: -0.11 h (inactive)
[2]
  inhibition: -3% (inactive)
[3]
  fluorescence ratio (interference): 1 (inactive)
[5]
  outcome: inactive
[10]; [15]
  z-score: -0.361 (inactive)
[10]; [16]
  z-score: 0.683
[6]
  z-score: 0.265 (inactive) and -0.07 (inactive) and 0.43 (inactive)
